# From PubChem
# Cy5 interf NS3h: counter-screen for HCV NS3 helicase inhibitors: fluorescence interference | fluorescence interference ratio at 100 µM | 6% of 16,000 active | Cy5-dT15 DNA with NS3h; actives lie on both sides; signal over control mean, under 1 quenches;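 active = compound fluorescence over control fluorescence at most 0.8, a quencher, or at least a set upper limit, an enhancer; inactive = ratio between 0.8 and the set upper limit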
# HCV NS3h FP: blocks HCV NS3 helicase binding to DNA | inhibition, % at 100 µM | AID 687043 | 1.6% of 16,000 active | NS3h Cy5-dT15 DNA binding, fluorescence polarization;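 active = inhibition above the average over every tested compound plus 3 SD, cut at about 40% in these data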
# The depositor's hits bear a star. An excerpt weighted towards active compounds, which were near 6.8% of everything screened.
SMILES,Cy5 interf NS3h,HCV NS3h FP
N#Cc1cc(N=Cc2cccc(C=Nc3ccc(N)c(C#N)c3)c2)ccc1N,1.2*,7
CCOc1ccc(-c2cc(C)n3nc(C(=O)N(C)Cc4ccccc4)cc3n2)cc1,0.97,23
c1ccc(-c2nc3ccccc3nc2-c2cccs2)cc1,1,7
Cc1ccc(S(=O)(=O)N=C2C=C(Cl)C(=O)C(Br)=C2)cc1,0.61*,34
O=C(CC1(O)C(=O)Nc2ccc(Br)cc21)c1ccc2ccccc2c1 (stereo not drawn),0.98,-3
COc1ccc(N(CC(=O)Nc2ccc3ccccc3c2)S(=O)(=O)c2ccc(C)cc2)c(OC)c1,1.1,10
COc1ccc(C(=O)Nc2ccc(C)c(Cl)c2)cc1OC,0.73*,19
CS(=O)(=O)N(Cc1ccc(C(=O)NCCSc2ccccn2)cc1)c1ccccc1,1.1,18
COc1cc(C(=O)N2CCN(Cc3ccccc3)CC2)c([N+](=O)[O-])cc1OC,0.96,4
COc1cc(/C=C2\SC(=S)N(C(C)C(=O)O)C2=O)ccc1O (stereo not drawn),1,14
CCOC(=O)c1c(-c2ccc(-c3ccccc3)cc2)csc1NC(=O)C1CC1,1,8
CCN1C(=O)/C(=C\c2ccc(N(C)C)cc2)SC1=S,1.2*,11
C=CCN1C(=O)/C(=C\c2ccc(OC(=O)c3cccc(Br)c3)cc2)SC1=S,0.75*,7
Cc1cccc(-c2cc(NC(=O)c3ccc(Br)cc3)n[nH]2)c1,1,10
COC(=O)C1=C(C(=O)OC)SC(=C2C(=S)C(C)(C)N(C(=O)c3cccc(F)c3)c3c(OC)cccc32)S1,1.1,6
O=C1C2C3C=CC(C3)C2C(=O)N1c1cccc(Oc2cccc(Oc3cccc(N4C(=O)C5C6C=CC(C6)C5C4=O)c3)c2)c1 (stereo not drawn),0.87,-1
COc1cc(/C=C2\SC(=S)NC2=O)ccc1Oc1ccc([N+](=O)[O-])cn1,0.89,-3
O=C1/C(=C/c2cccc3ccccc23)SC(=S)N1C1CCS(=O)(=O)C1 (stereo not drawn),0.99,8
O=[N+]([O-])c1cccc(S(=O)(=O)Nc2ccc(O)c(Cl)c2)c1,0.83,5
CCN(CC)CCNc1ccc(Nc2ccnc3cc4ccccc4cc23)cc1,0.58*,7
O=C(CSc1n[nH]c(-c2ccccc2)n1)c1ccc(Br)cc1,0.97,14
Cc1ccc(S(=O)(=O)NCCOc2ccccc2Cl)cc1[N+](=O)[O-],0.79*,5
N#C/C(=C\c1ccc(-c2ccc(Cl)cc2)o1)C(=O)Nc1cccc2ncccc12,0.55*,-42
CC(C)N(Cc1ccccc1)C(=O)CCCOc1ccc(Cl)cc1Cl,1,9
O=C1NC(=O)N(c2ccccc2)C(=O)/C1=C\c1ccc(Cl)cc1,1,8
SMILES,Cy5 interf NS3h,HCV NS3h FP
O=C(O)/C=C/c1ccc(-c2ccccc2Cl)o1,1.1,-2
COc1ccc(S(=O)(=O)N2CCN(Cc3cccc(OC)c3)CC2)cc1,0.94,12
Cc1ccc(C2CC(C(F)(F)F)n3nc(C(=O)N4CCN(Cc5ccccc5)CC4)cc3N2)cc1 (stereo not drawn),0.76*,11
CCC(=O)Nc1nc(C)c(-c2csc(Nc3cc(C)ccn3)n2)s1,0.98,14
COC(=O)C1=C(C)NC(=O)NC1c1ccccc1F (stereo not drawn),1.1,-1
O=[N+]([O-])c1ccccc1NC(=NS(=O)(=O)c1ccc(Cl)cc1)c1ccccc1,0.69*,20
COc1ccc(C2(O)CN(c3ccccc3)C3=[N+]2CCCS3)cc1 (stereo not drawn),0.95,2
CC1=C(C(=O)OC2CCCCC2)C(c2ccsc2)C2=C(CCCC2=O)N1 (stereo not drawn),1.1,14
O=C(Nc1cc(O)ccc1C(=O)O)c1cccc(Br)c1,0.98,8
O=C(CSc1nc2ccccc2s1)c1ccc2ccccc2c1,0.74*,12
Cc1ccc(C(=O)NC(NC(=S)Nc2ccccc2)C(Cl)(Cl)Cl)cc1 (stereo not drawn),0.96,0
O=c1c2cc3c(=O)n(-c4ccc(S)cc4)c(=O)c3cc2c(=O)n1-c1ccc(S)cc1,0.7*,4
CC(=O)Nc1ccc(NC(=O)c2ccc(N3C(=O)c4ccc(C(=O)Nc5ccc(NC(C)=O)cc5)cc4C3=O)cc2)cc1,0.77*,15
O=C(CCCN1C(=O)c2ccccc2C1=O)Nc1ccccc1C(=O)N1CCOCC1,0.97,-4
O=C(/C=C/c1ccc2c(c1)OCO2)Nc1ccc(F)cc1,0.94,16
CS(=O)(=O)N1CCN(Cc2ccccc2C(F)(F)F)CC1,0.55*,5
CC(=O)Nc1ccc(NS(=O)(=O)c2cc(Cl)ccc2Cl)cc1,0.99,1
CC1=C(C(=O)OC2CCCC2)C(c2coc3ccccc3c2=O)C2=C(CC(C)(C)CC2=O)N1 (stereo not drawn),0.92,15
C(=C\c1nnc(-c2ccccc2)o1)/c1ccccc1,1,26
COc1ccc(C(=O)/C=C/Nc2ccc(Cl)cc2[N+](=O)[O-])cc1OC,0.22*,0
O=[N+]([O-])c1ccc(N2CCN(S(=O)(=O)c3ccc(Cl)cc3)CC2)c(C(F)(F)F)c1,0.98,9
CC(C)OC(=O)c1cc(O)c(O)c(O)c1,1.1,-1
O=C(Cc1ccccc1)Nc1ccc2oc(-c3ccc(Cl)cc3Cl)nc2c1,1.3*,-36
CCOc1ccccc1NC(=O)c1c(NC(=O)c2cccs2)sc2c1CCCC2,1,41*
CCc1ccc(N2CC(C(=O)Nc3cccc(C)c3C)CC2=O)cc1 (stereo not drawn),1,0
SMILES,Cy5 interf NS3h,HCV NS3h FP
CCOC(=O)c1ccc(N2NC(=O)/C(=C/c3cc(Br)ccc3O)C2=O)cc1,0.69*,-14
NC(=O)N=Nc1c(O)[nH]c2ccccc12,0.85,12
COc1ccc(/C=C/C(=O)Nc2ccc(F)c([N+](=O)[O-])c2)cc1,0.94,34
Cc1cc(C)cc(NC(=O)c2ccc(C)c([N+](=O)[O-])c2)c1,1,-7
O=C(Nc1cccc(C(F)(F)F)c1)c1cnn2c(C(F)(F)F)cc(-c3cccs3)nc12,0.66*,8
COc1cc(NC(=O)C(F)(F)F)c(Cl)cc1NC(=O)c1ccccc1,0.93,43*
CCc1cc2c(=O)c(-c3nc4ccccc4s3)c(C)oc2cc1OS(C)(=O)=O,1.2*,7
CC(C(=O)O)N1C(=O)/C(=C/c2ccc([N+](=O)[O-])cc2)SC1=S (stereo not drawn),1,6
Cc1ccc(NC(=O)CN(c2cc(Cl)cc(Cl)c2)S(C)(=O)=O)cc1,0.99,7
Cc1ccc(C(=O)N/C(=C\c2ccccc2F)c2nc(=S)[nH][nH]2)cc1,0.88,7
CCCCOC(=O)c1cccc(NC(=O)c2cncc(Br)c2)c1,1,7
NC(=O)c1nn2c(c1Cl)NC(c1cccs1)CC2C(F)(F)F (stereo not drawn),0.67*,0
O=C(NCCN1CCOCC1)c1cnn2c1NC(c1ccco1)CC2C(F)(F)F (stereo not drawn),1,0
C=CCNC(=O)CN(c1cc(Cl)cc(Cl)c1)S(C)(=O)=O,1.2*,5
Cc1ccc(C2CC(C(F)(F)F)n3ncc(C(=O)N4CCN(c5ccc(F)cc5)CC4)c3N2)cc1 (stereo not drawn),0.63*,3
Cc1nc2sc3c(c2c(=O)n1-n1cccc1)CCCC3,0.96,13
CCCCSc1nc2sc3c(c2c(=O)n1Cc1ccccc1)CCCC3,1.2,-7
CCOC(=O)c1c(C)nc2c(c1C)/C(=N\O)CC(C)(C)C2,0.95,9
COC(=O)c1ccccc1NC(=O)c1cnn2c(C(F)(F)F)cc(-c3ccccc3)nc12,0.65*,-1
Cc1cccc(NC(=O)CSc2nsc(SCC(=O)Nc3cccc(C)c3)n2)c1,0.94,2
O=S(=O)(c1ccc(-c2ccccc2)cc1)N1CCSC1c1ccccc1 (stereo not drawn),0.92,19
O=C(O)c1ccc(NC(=O)c2cc3cc([N+](=O)[O-])ccc3oc2=O)cc1,1,5
